The text below walks through data of PubChem BioAssay (NCI).

The structures appear in SMILES notation. This is part of a sample that, as a whole, favours compounds with a hit. Of some 83,000 tested, about 20% had one in any assay.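 Single-concentration screen, 48 h exposure, 96-well plates. Endpoint: percent growth. Below 10 = active.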 A number with no mark means an inactive call. Active and inactive are the calls of the source.

Holding throughout (experiment): NCI-60 one-dose screen, 48 h (100 = growth as untreated, 0 = no growth, -100 = all killed)
What all share (details): 10 µM unless noted

The test system of assay [1] is DU-145 prostate.
For assay [2], the system named is K-562 leukemia.
Assay [3] deals with MALME-3M melanoma.
Assay [4] relates to MDA-MB-231 breast.
Assay [5] has as its system RXF 393 renal.
Assay [6] relates to SF-268 CNS.
The test system of assay [7] is SF-295 CNS.
Assay [8] relates to SF-539 CNS.
For assay [9], the system named is UACC-257 melanoma.
The subject of assay [10] is M14 melanoma.
The subject of assay [11] is HCT-15 colon.
Assay [12] relates to HT29 colon.
Assay [13] deals with SNB-75 CNS.
Assay [14] relates to SNB-19 CNS.
Assay [15] has as its system U251 CNS.
For assay [16], the system named is PC-3 prostate.
The subject of assay [17] is SK-MEL-5 melanoma.
Assay [18] concerns UACC-62 melanoma.
The test system of assay [19] is LOX IMVI melanoma.
Assay [20] relates to SK-MEL-28 melanoma.

Consider `COC(=O)CC[C@H](C)[C@H]1CC[C@H]2[C@@H]3CC[C@@H]4CC5(CC[C@]4(C)[C@H]3CC(=O)[C@]12C)Nc1ccccc1NC5=NC(C)(C)C` (stereo not given in full), for which the growth in [1] was 90.2%; in [2], 42.2%; in assay [3] it was 109%; in [4], 86.7%; in assay [5], 84.7%; in assay [6], 84.1%. The growth in [7] was 84%; in [8], 90.8%; in [9], 77.2%; in [10] it was 84.9%; in assay [11], 51.4%; in assay [12], 69.8%. In addition, the growth in assay [13] was 71.1%; in [14] it was 81.5%; in [15], 48.3%; in [16], 56.5%; in [17], 77.5%; in [18] it was 57.9%. Moreover, the growth was 47.4% in assay [19] and 89.2% in assay [20].

Turning to `C=C1C(=O)O[C@H]2[C@H]1CC/C(Cn1cc(-c3ccccc3)nn1)=C\CC[C@@]1(C)O[C@@H]21`, the growth in assay [1] was -61.8% (active); in assay [2], -3.88% (active); in assay [3] it was -46.2% (active); in [4], -13% (active); in assay [5] it was -74.1% (active); in assay [6] it was 61.2%. The growth was 75% in assay [7]; -34.2% (active) in [8]; -46.5% (active) in [9]; -59% (active) in assay [10]; -70.4% (active) in assay [11]; -58.3% (active) in [12]. The growth is 64.2% in assay [13]; 68.1% in assay [14]; 50.2% in [15]; 37.3% in [16]; 21% in assay [17]; -45.2% (active) in assay [18]. Moreover, the growth was -84.7% (active) in [19] and -26.9% (active) in assay [20].

Consider `COc1c(B(O)O)cccc1-c1cc(C)c2c(ccc3[nH]ncc32)n1`, for which the growth in [1] was 80.8%; in [2], 99.4%; in assay [3] it was 179%; in assay [4] it was 22.1%; in assay [5], 7.05% (active); in assay [6], 62.7%. Also, the growth in assay [7] was 87.8%; in assay [8], 25.2%; in [9], 126%; in [10], 131%; in [11] it was 95.2%; in assay [12], 88.2%. Besides, the growth in [13] is -29.9% (active); in assay [14], 91.1%; in assay [15] it was 87.8%; in assay [16], 84.3%; in [17] it was 88.9%; in assay [18], 98.8%. Also, the growth in assay [19] was 56.9%; in assay [20], 116%.

For `Cn1cc(-c2csc(-c3c[nH]c4ccccc34)n2)c2cnccc21`, the growth in assay [1] was 20.9%; in [2], -28.1% (active); in assay [3] it was -79% (active); in [4] it was -37.4% (active); in assay [5], -84% (active); in assay [6] it was 54.6%. For the same compound, the growth in assay [7] is -69.7% (active); in assay [8], -88.4% (active); in assay [9], 90.9%; in assay [10] it was -80.2% (active); in assay [11], -59.7% (active); in assay [12] it was -1.85% (active). Further, the growth in [13] was 80.6%; in [14], 48.8%; in assay [15], -25.2% (active); in [16] it was 48.4%; in assay [17], 51.9%; in assay [18] it was -52.7% (active). Also, the growth in assay [19] is -84.9% (active); in [20], -51.5% (active).

Consider `COc1ccc2c(c1OC)CO[C@@H]2[C@H]1c2c(cc3c(c2OC)OCO3)CCN1S(=O)(=O)c1cn(C)cn1`, for which the growth is 11.1% in assay [1]; 10.7% in assay [2]; 45.6% in assay [3]; 30.4% in assay [4]; -27.9% (active) in [5]; 40.8% in assay [6]. Moreover, the growth in [7] was 14.5%; in assay [8], -14.2% (active); in [9], 56.2%; in [10] it was 3.48% (active); in assay [11] it was 13.5%; in assay [12], 16.9%. The growth is 27.7% in assay [13]; 33.2% in assay [14]; 9.29% (active) in [15]; 24% in assay [16]; 23.4% in [17]; 27.6% in [18]. In addition, the growth in assay [19] is 38%; in [20] it was 55.3%.

Regarding `c1csc(-c2ccc(CNc3c4ccccc4nc4ccccc34)cc2)c1`, the growth in assay [1] was 61.7%; in assay [2], -39.9% (active); in assay [3], -82% (active); in [4] it was 38.3%; in [5], -14.3% (active); in assay [6] it was 62.9%. The growth in [7] is 15.8%; in assay [8], 12.5%; in assay [9] it was -37.4% (active); in assay [10], -74.4% (active); in assay [11] it was -66.2% (active); in assay [12], -46.8% (active). Further, the growth was 36.1% in assay [13]; 46.2% in assay [14]; -72.7% (active) in assay [15]; 24% in assay [16]; -90.7% (active) in assay [17]; 64.5% in [18]. Besides, the growth in assay [19] was -90.7% (active); in assay [20], -86% (active).

For `COc1ccc(Cc2cnc(NC(=O)c3cc(C)oc3C)s2)cc1`, the growth in assay [1] was 40.7%; in [2], 11.4%; in [3], 52.5%; in assay [4], 63.6%; in [5] it was 16.4%; in assay [6], 53.3%. For the same compound, the growth was 39.4% in [7]; 32.5% in assay [8]; 57.3% in [9]; 18.9% in assay [10]; 26.9% in assay [11]; 13.6% in assay [12]. The growth in [13] was -8.41% (active); in [14], 38.7%; in assay [15] it was 35.8%; in [16], 39.3%; in [17], 25.8%; in [18], 27.1%. Besides, the growth is 39.9% in assay [19] and 54.3% in assay [20].
